# Laboratory results published in PubChem BioAssay AID652010 (The Scripps Research Institute Molecular Screening Center, 2013).
# About 4,100 (1.1%) of roughly 370,000 compounds were called active. What follows is part of a selection rich in actives, with near analogues and random picks from the rest. Values without a mark were called inactive.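 How the source made its calls: active means inhibition above the mean over all tested compounds plus 3 SD (cut at about 3.6% in these data); inactive means the rest.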
# Assay: DAX1 (NR0B1) inhibitors on StAR promoter, primary screen, cell-based, luminescence, SF-1 (NR5A1), full-length DAX-1 (AID 652010);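 further: 0% = DAX-1 cells with DMSO and 100% = cells lacking DAX-1 with DMSO; higher inhibition means more luminescence from relief of DAX-1 repression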
# Conditions: HEK293T StAR-luciferase reporter, SF-1/DAX-1 repression relief; at 6.8 µM; active compounds read high
row,Compound,inhibition
1,CC(C)c1ccc(C=NNc2ccc([N+](=O)[O-])cn2)cc1,4.69% (active)
2,O=C(Oc1ccc(-c2nnco2)cc1)c1ccc(F)c(S(=O)(=O)N2CCOCC2)c1,-0.14%
3,O=C(N1CCOCC1)N1CC[C@H]2[C@H](CCCN2Cc2ccc(F)cc2)C1,0.58%
4,O=C(Nc1ccn(Cc2ccccc2)n1)c1cccc(F)c1,4.43% (active)
5,O=C(CN1CCC(NC(=O)NCc2ccccc2)CC1)Nc1ccc2c(c1)OCCO2,-0.91%
6,CCCCCN1CCCCC(NC(=O)C(C)CCC)C1=O (stereo not drawn),0.06%
7,CCOC(=O)c1cc2c(nc1NC(=S)Nc1ccccc1)CC(C)(CC)OC2 (stereo not drawn),-0.51%
8,O=C(C1CCN(S(=O)(=O)c2ccccc2)CC1)N1CCN(C2CCCCC2)CC1,0.23%
9,CCOc1cccc(C(=O)Nc2cnn(Cc3ccccc3)c2)c1,-0.67%
10,COc1ccccc1Cc1c(-c2ccc(F)cc2)nc2ccc(C)cn12,4.57% (active)
11,C[C@@H]1ON(C)[C@H]2C[C@H]3c4cc(N5CCOCC5)ccc4CCN3C[C@@H]12,0.27%
12,CCc1cc(C(=O)N(CC)CC(=O)Nc2c(F)cccc2F)sc1C,-0.69%
13,COc1ccccc1N(C)S(=O)(=O)c1ccc(C(=O)NC2CCCCCC2)cc1,-0.26%
14,CCc1nonc1NC(=O)c1oc2ccc(Cl)cc2c1C,0.27%
15,COc1ccc(N2CC(C(=O)NCCN3C(=O)S/C(=C\c4cccnc4)C3=O)CC2=O)c(OC)c1 (stereo not drawn),4.36% (active)
16,COc1cc2c(cc1OC)/C(=C/C(=O)c1ccc(NC(C)=O)cc1)NCC2,-0.03%
17,CCOC(=O)N1CCN(C(=O)C[C@@H]2C(=O)N(CCc3ccc(Cl)cc3)C3=CCCC[C@]32C(=O)OCC)CC1,-2.96%
18,O=C(C1CCCO1)N(c1ccc(F)cc1)C1C=CS(=O)(=O)C1 (stereo not drawn),-0.69%
19,Cn1cccc1C(=O)OCC(=O)NCCc1ccccc1,0.5%
20,O=C(Nc1ccc(N2CCN(C(=O)c3ccccc3)CC2)c(Cl)c1)c1cccnc1,-1.45%

row,Compound,inhibition
1,COC(=O)[C@]12C[C@H](CC(=O)NCc3cccs3)C(=O)N(CCc3ccc(OC)c(OC)c3)C1=C[C@H](C(C)C)O[C@@H]2C1CC1,0.43%
2,Cc1ccc(NC(=O)c2cc(C)nn2-c2ccccc2)c(C)c1,-0.54%
3,COc1ccc(-c2ccc3c(n2)CCCN3S(=O)(=O)c2ccc(C)cc2)cc1,-0.47%
4,COCC(=O)N[C@@H]1C[C@@H]2O[C@@H](CO)CC[C@@H]2O[C@@H]1CCc1ccc(-c2ccccc2)cc1,-0.14%
5,CC(=O)Nc1ccc(S(=O)(=O)Oc2ccc(Br)cc2C(=S)N2CCOCC2)cc1,-1.94%
6,CCOC(=O)C(=O)N(Cc1ccccc1)c1ccccc1C(=O)Nc1cc(OC)ccc1OC,-0.54%
7,CCOCCCNC(=O)c1cc2c(=O)n3ccccc3nc2s1,0.63%
8,CCC(=O)NC(=Nc1nc2ccccc2s1)NC(=O)CC,3.92% (active)
9,CCCCCCN1CCS(=O)(=O)N(Cc2ccc(C(F)(F)F)cc2)C(C(=O)OC)C1 (stereo not drawn),-0.72%
10,O=C(NCC(=O)N1CCCC(C(F)(F)F)C1)c1ccccc1F (stereo not drawn),4.23% (active)
11,CCCc1cc(C(=O)Nc2ccc(Cl)cn2)cs1,16.1% (active)
12,Cc1nc(-c2ccc(NC(=O)c3cccs3)cc2)cs1,3.66% (active)
13,CCOC(=O)C1(Cc2ccccc2)CCN(Cc2cn(C(C)=O)c3ccccc23)CC1,-0.4%
14,Cc1cccc(C(=O)N2CCN(S(=O)(=O)N3CCCCC3)CC2)c1,1.49%
15,C=CS(=O)(=O)N(Cc1nnn(Cc2ccccc2)c1Br)[C@H](C(=O)OC)C(C)C,-2.88%
16,Cc1ccnc(NC(=O)CNC(=O)c2ccccc2)c1,6.34% (active)
17,COC(=O)C1CN(Cc2ccc(F)cc2)CCS(=O)(=O)N1Cc1ccc(Cl)cc1 (stereo not drawn),-1.11%
18,O=C(CSc1nc2ccccc2nc1N1CCCCC1)N1CCN(S(=O)(=O)c2cccc([N+](=O)[O-])c2)CC1,0.77%
19,COc1ccc(CCC(=O)OCC(=O)Nc2ccc(C)c(S(=O)(=O)N(C)C)c2)cc1,1.11%
20,CC(C)CC(=O)N/C(N)=N/c1nc2ccccc2s1,4.37% (active)

row,Compound,inhibition
1,CCCOP(=O)(c1ccc(N(C)C)cc1)C(O)c1cc(OC)c(OC)c(OC)c1 (stereo not drawn),0.1%
2,O=C(NC(=S)NC1CCCCC1)c1ccc(Cl)cc1,7.22% (active)
3,COc1ccccc1C(=O)CSc1nnc(-c2ccccn2)n1-c1ccccc1,-0.86%
4,CCCCCCNC(=O)O[C@]12C[C@@H](C(=O)OC)[C@@H](C(=O)OC)C[C@@]1(O)CN(S(=O)(=O)c1ccc(C)cc1)C2,-0.86%
5,COc1ccc(CN2C/C(=C/c3ccccc3)N3C(=O)C[C@@H](c4ccccc4)N=C23)c(OC)c1,-0.16%
6,Clc1ccc(-c2cc(-c3ccccn3)on2)c(Cl)c1,3.68% (active)
7,Cc1ccccc1C(=O)N[C@H](C(=O)N1CCC[C@H]1C(=O)NCc1ccccc1)C(C)C,0.49%
8,COc1ccc(/C=C/C(=O)OCC(=O)NC2CCCCCC2)cc1OC,2.29%
9,CC(C)(C)OC(=O)NCCc1ccccc1/C=C/S(=O)(=O)NCc1ccc(F)cc1,-2.47%
10,CC(CNC(=O)c1ccc(N)cc1)NC(=O)c1ccc(N)cc1 (stereo not drawn),0.06%
11,COc1ccccc1Cc1c(-c2ccc(Cl)cc2)nc2ccc(Cl)cn12,2.6%
12,COc1ccc(CCNC(=O)COC(=O)Cc2cccc(F)c2)cc1,2.2%
13,N/C(=N\OC(=O)Cc1ccc([N+](=O)[O-])cc1)c1ccccn1,0.83%
14,O=S(=O)(Nc1ccc2nc(-c3ccco3)[nH]c2c1)c1ccccc1,-0.15%
15,COc1ccc(N(CC(=O)N2CCCCCC2)S(=O)(=O)c2ccccc2)cc1,-0.37%
16,O=C(CCS(=O)(=O)Cc1ccccc1)Nc1ccc2c(c1)OCCO2,-0.13%
17,CCNC(=O)c1cccc(NC(=O)C2CC(=O)N(CCc3ccccc3)C2)c1 (stereo not drawn),0.37%
18,N=c1c2c3c(sc2nc2n1CCCCC2)CCCC3,0.02%
